Assay outcomes from PubChem BioAssay.
Hits are enriched below; roughly 5.4% of the tested compounds scored in any of these assays.
VACV mCherry inh = inhibitors of vaccinia virus infection (mCherry reporter signal); Potency, µM (highest dose often 36.5 µM), for the others: top-dose activity change, negative = inhibition, usual class: inhibitors; Vaccinia virus mCherry reporter infection, fluorescence; 310,000 tested, 0.63% active; calls by dose curve; tested in A549 cells; also: nearly all actives have a fitted effect of over 35% in size
Sm TGR inh = inhibitors of Schistosoma mansoni thioredoxin glutathione reductase; purified TGR, DTNB reduction, TNB absorbance 405 nm; Potency, µM (doses to about 114 µM), for the others: top-dose activity change, negative = inhibition, most hits filed as inhibitors; 360,000 tested, 3% active; AID 485364; active = well fitted inhibition curve with a large enough effect; inconclusive = small, poorly fitted or top-dose-only effect; inactive = no such curve, though single readings can be large or run the other way; also: nearly all actives have a fitted effect of over 60% in size
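First, TGR (20 nM dispensed) and NADPH were mixed with compound. Second, a 15 min room-temperature incubation followed. Third, further NADPH and then DTNB were added to start the reaction. Finally, TNB absorbance was monitored kinetically.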
Lassa entry inh = blocks Lassa virus binding to or entry into cells; Lassa virus pseudotype entry inhibition, cell reporter; Potency, µM (doses to about 37.9 µM), for the others: at the highest dose activity change, negative = inhibition, most hits filed as inhibitors; 300,000 tested, 1.2% active; AID 540256; calls by dose curve; tested in HEK293 cells; also: nearly all actives have a fitted effect of over 50% in size
Vaccinia Venus = inhibitors of vaccinia virus (Venus reporter) | Vaccinia virus Venus reporter expression, fluorescence | Potency, µM (highest dose often 36.5 µM), for inactives: at the top dose activity change, negative = inhibition, hits mostly inhibitors | 330,000 tested, 0.46% active; calls by dose curve; tested in A549 cells; also: nearly all actives have a fitted effect of over 30% in size
MARV entry inh = Marburg virus entry inhibition. Marburg virus pseudotyped entry inhibition, cell reporter. AID 540276. 300,000 tested, 1.8% active. Potency, µM (highest dose often 37.8 µM), for the others: at the top dose activity change, negative = inhibition, actives largely listed as inhibitors; calls by dose curve; tested in HEK293 cells
FMDV inh = antivirals against foot and mouth disease virus. FMDV antiviral cell-based qHTS. Potency, µM (doses to about 57.9 µM), for inactives: at the top dose activity change, negative = inhibition, actives largely listed as inhibitors. 410,000 tested, 1.2% active. AID 1159524; calls by dose curve; tested in HEK293T cells; also: read-out not given here; nearly all actives have a fitted effect of over 45% in size
An asterisk follows results filed as active; ! = not active in a repeat; [ ] = another dose, or the depositor's remark. % is scaled to controls: 0 for no effect and ±100 for the full control effect; potency is read from the fitted curve at half-maximal effect.

Results for CCOC(=O)C1CCCN(C(=O)c2cnn(-c3ncc4c(n3)-c3ccccc3CC4)c2C)C1 (stereo not drawn) ?
VACV mCherry inh: -12%; Vaccinia Venus: 5%; FMDV inh: 16%

What do the screens show for `CCN(CC)c1ccc(/C=C(/C#N)C(=O)NCc2ccccc2)o1`?
VACV mCherry inh: -22%; Sm TGR inh: 35µM*; Lassa entry inh: -17%; Vaccinia Venus: -1%; MARV entry inh: 21%; FMDV inh: 73%

What do the screens show for `O=C(Nc1ccc2nc(-c3cccs3)c(-c3cccs3)nc2c1)N1CCOCC1`?
Sm TGR inh: -20%; Lassa entry inh: inconclusive; MARV entry inh: inconclusive; FMDV inh: -16%

Results for CCCc1nc2cccnc2n1C1CCN(C(=O)Cn2nccc2C)CC1 ?
VACV mCherry inh: -10%; Vaccinia Venus: -9%; FMDV inh: 9%

How did NC(=O)C1CCN(C2CC(=O)N(c3ccc(F)c(Cl)c3)C2=O)CC1 (stereo not drawn) do in these assays?
VACV mCherry inh: -11%; Sm TGR inh: 25µM*; Lassa entry inh: 4%; Vaccinia Venus: -8%; MARV entry inh: 0%; FMDV inh: 8%

Results for Nc1ccc(C(=O)OCc2nc3cc4ccccc4cc3[nH]2)cc1 ?
VACV mCherry inh: 5µM*; Sm TGR inh: -12%; Lassa entry inh: 2.6µM*; Vaccinia Venus: 32%; MARV entry inh: 1.6µM*; FMDV inh: 20%

How did Cc1no[n+]([O-])c1COc1ccc(/C=N/n2nnnc2N)cc1 do in these assays?
VACV mCherry inh: 14µM*; Sm TGR inh: -3%; Lassa entry inh: 9%; Vaccinia Venus: inconclusive; MARV entry inh: -29%; FMDV inh: -15%

What do the screens show for `Cc1ccc(NC(=O)c2sc3nc(C)nc(N4CCN(c5ccccn5)CC4)c3c2C)c(C)c1`?
VACV mCherry inh: -3%; Sm TGR inh: 1%; Lassa entry inh: -26%; Vaccinia Venus: -1%; MARV entry inh: 11µM*; FMDV inh: -25%

Results for O=c1c(-c2ccccc2)nc2cnc(N3CCNCC3)nc2n1C1CC1 ?
FMDV inh: -13%

How did CCCCN(CCCNC(=O)c1ccc2c(c1)NC(=O)CN2C)c1ccccc1 do in these assays?
VACV mCherry inh: -25%; Vaccinia Venus: -24%; FMDV inh: 22µM*

How did CC(=O)N1N=C(c2cccc([N+](=O)[O-])c2)OC1c1ccc(Br)cc1 (stereo not drawn) do in these assays?
Sm TGR inh: 10%; FMDV inh: 10%

What do the screens show for `CCn1c(SCC(=O)Nc2nc(-c3ccc(C)cc3)cs2)nnc1-c1ccccc1`?
Sm TGR inh: -13%; Lassa entry inh: inconclusive; MARV entry inh: inconclusive; FMDV inh: 13µM*

Results for Cc1ccc(C2NC(=O)NC3=C2CCc2ccccc23)cc1 (stereo not drawn) ?
VACV mCherry inh: 0%; Sm TGR inh: 40µM*; Lassa entry inh: 7%; Vaccinia Venus: -2%; MARV entry inh: -1%; FMDV inh: inconclusive

How did O=C(CSc1ccc2nnc(-c3ccncc3)n2n1)NCc1ccco1 do in these assays?
VACV mCherry inh: inactive; Sm TGR inh: 3.2µM*; Vaccinia Venus: -11%; FMDV inh: -18%

Results for Cc1cccc(N2C(=O)CC(N3CCN(Cc4ccc(Cl)cc4)CC3)C2=O)c1 (stereo not drawn) ?
VACV mCherry inh: 2%; Sm TGR inh: 45µM*; Lassa entry inh: -1%; Vaccinia Venus: 11%; MARV entry inh: -3%; FMDV inh: -13%

How did O=C(CCCN1C(=O)/C(=C\c2cccs2)SC1=S)Nc1ccc(O)cc1C(=O)O do in these assays?
Sm TGR inh: -2%; FMDV inh: -23%

How did Cn1nnnc1SCC(=O)c1cccs1 do in these assays?
VACV mCherry inh: -1%; Sm TGR inh: 40µM*; Lassa entry inh: 12%; Vaccinia Venus: -14%; MARV entry inh: inconclusive; FMDV inh: 7%

How did COc1ccc(-c2nc(CN3CCN(c4ccccc4OC)CC3)c(C)o2)cc1 do in these assays?
VACV mCherry inh: -29%; Lassa entry inh: -23%; Vaccinia Venus: -29%; MARV entry inh: inconclusive; FMDV inh: 28µM*

What do the screens show for `O=C(NCC(c1ccccc1)c1ccccc1)c1nn(-c2ccccc2Cl)nc1CO`?
VACV mCherry inh: -13%; Sm TGR inh: 0%; Lassa entry inh: inconclusive; Vaccinia Venus: -21%; MARV entry inh: -28%[46.1 µM]; FMDV inh: inconclusive

How did Cc1ccc(NC(=O)Cn2cc(C(=O)c3cccs3)c3ccccc32)cc1C do in these assays?
VACV mCherry inh: -19%; Sm TGR inh: 4%; Lassa entry inh: inconclusive; Vaccinia Venus: -16%; MARV entry inh: 11µM*; FMDV inh: -7%

Results for Cc1ccc(Cl)cc1N1CCN(C(=O)c2ccc(C)c(-n3c(C)nc4cccnc43)c2)CC1 ?
VACV mCherry inh: -8%; Sm TGR inh: -11%; Lassa entry inh: inconclusive; Vaccinia Venus: -27%; FMDV inh: inconclusive

What do the screens show for `C=Cc1ccc(Cn2c(SCC(=O)N3CCN(c4ccc(F)cc4)CC3)nc3ccccc32)cc1`?
VACV mCherry inh: -13%; Sm TGR inh: 3%; Vaccinia Venus: -15%; MARV entry inh: 4%[46.1 µM]; FMDV inh: 0%

Results for Cn1ncc2c(N3CCN(c4ccccc4Cl)CC3)ncnc21 ?
VACV mCherry inh: -9%; Sm TGR inh: 1%; Lassa entry inh: 4%[46.1 µM]; Vaccinia Venus: -21%; FMDV inh: -20%

Results for CN(C)c1ccc(/C=C/c2ccnc3c(Cl)cccc23)cc1 ?
VACV mCherry inh: -5%; Vaccinia Venus: 27%

How did Cc1cc(=O)n2nc(N(C)CC(=O)NCc3ccccc3C)sc2n1 do in these assays?
VACV mCherry inh: -4%; Sm TGR inh: -1%; Lassa entry inh: 11%[46.1 µM]; Vaccinia Venus: -10%; MARV entry inh: 22%[46.1 µM]; FMDV inh: -23%

What do the screens show for `CCOC(=O)c1c(NC(=O)CSc2nnc(C)s2)sc2c1CCN(C)C2`?
Sm TGR inh: 32µM*; Lassa entry inh: 17%; Vaccinia Venus: 22%; MARV entry inh: -14%; FMDV inh: 0%

How did CCn1c(-c2ccccc2F)nc2cc(NC(C)=O)cc(C(=O)N3CCCC3c3nccs3)c21 (stereo not drawn) do in these assays?
VACV mCherry inh: -10%; Vaccinia Venus: 5%; FMDV inh: -13%
